Measured values taken from the supplement of paper PMC6555819.

Legend:
Assay in all cases: PBM binding z-score (relative to random genomic background probes); higher = stronger binding; sequences stand for … in GC…GCGATTGACAGCGTAGAATGAAGG
[1] = tested on: FXR:RXRa (NR concentration 270 nM, RXRa partner concentration 90 nM)
Method in brief: (§1)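 Ligand-free nuclear receptor dimers were bound for 1 h to custom Agilent 4×180K protein-binding microarrays. Detection used antibodies against each partner (one per run). Binding z-scores rest on regression-normalized fluorescence, with random background probes as the reference.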

[2] = tested on: LXRa:RXRa (NR concentration 270 nM, RXRa partner concentration 90 nM)
Method in brief: as §1

[3] = tested on: LXRa homodimer (NR concentration 270 nM)
Method in brief: as §1

[4] = tested on: LXRb:RXRa (NR concentration 270 nM, RXRa partner concentration 90 nM)
Method in brief: as §1

[5] = tested on: LXRb homodimer (NR concentration 270 nM)
Method in brief: as §1

[6] = tested on: PPARa:RXRa (NR concentration 270 nM, RXRa partner concentration 90 nM)
Method in brief: as §1

[7] = tested on: PPARg:RXRa (NR concentration 180 nM, RXRa partner concentration 90 nM)
Method in brief: as §1

[8] = tested on: PPARg:RXRa 270nM:90nM, anti-RXR (NR concentration 270 nM, RXRa partner concentration 90 nM)
Method in brief: as §1

[9] = tested on: PPARg:RXRa 30nM:10nM, anti-RXR (NR concentration 30 nM, RXRa partner concentration 10 nM)
Method in brief: as §1

[10] = tested on: PPARg:RXRa 90nM:30nM, anti-RXR (NR concentration 90 nM, RXRa partner concentration 30 nM)
Method in brief: as §1

[11] = tested on: PPARg:RXRa DBDmut IVT, anti-RXR (DBD mutation: RXRa K156A/R161A, NR concentration 270 nM, RXRa partner concentration 90 nM)
Method in brief: as §1

[12] = tested on: PPARg:RXRa IVT, anti-PPARg (NR concentration 270 nM, RXRa partner concentration 90 nM)
Method in brief: as §1

[13] = tested on: PPARg DBDmut:RXRa IVT, anti-PPARg (DBD mutation: PPARg1 K132A/R137A, NR concentration 270 nM, RXRa partner concentration 90 nM)
Method in brief: as §1

[14] = tested on: PPARg DBDmut IVT, anti-PPARg (DBD mutation: PPARg1 K132A/R137A, NR concentration 270 nM)
Method in brief: as §1

[15] = tested on: PPARg homodimer (NR concentration 180 nM)
Method in brief: as §1

[16] = tested on: PXR:RXRa (NR concentration 270 nM, RXRa partner concentration 90 nM)
Method in brief: as §1

[17] = tested on: PXR homodimer (NR concentration 270 nM)
Method in brief: as §1

[18] = tested on: RARa:RXR (NR concentration 270 nM, RXRa partner concentration 90 nM)
Method in brief: as §1

[19] = tested on: RARa homodimer (NR concentration 270 nM)
Method in brief: as §1

[20] = tested on: RARb:RXRa (NR concentration 270 nM, RXRa partner concentration 90 nM)
Method in brief: as §1

Sequence | PBM binding z-score [1] | PBM binding z-score [2] | PBM binding z-score [3] | PBM binding z-score [4] | PBM binding z-score [5] | PBM binding z-score [6] | PBM binding z-score [7] | PBM binding z-score [8] | PBM binding z-score [9] | PBM binding z-score [10] | PBM binding z-score [11] | PBM binding z-score [12] | PBM binding z-score [13] | PBM binding z-score [14] | PBM binding z-score [15] | PBM binding z-score [16] | PBM binding z-score [17] | PBM binding z-score [18] | PBM binding z-score [19] | PBM binding z-score [20]
CCGACTGGGGCAACGTTACCATAACGCACAGCCA | -0.667 | -0.521 | -0.397 | -0.465 | -1.01 | 0.0876 | 1.64 | 0.667 | -0.502 | -0.136 | 4.02 | 3.62 | -0.725 | -0.25 | -0.224 | -0.885 | -0.271 | -0.695 | -0.177 | 0.224
TCATATAGGTAAAGGTGAAACTCGAACGATATGA | 0.837 | 1.52 | -0.0632 | 1.7 | -0.204 | 3.58 | 4.46 | 4.88 | 4.59 | 5.12 | 4.08 | 4.59 | 1.59 | 2.12 | 1.36 | 1.13 | -0.357 | 1.76 | 0.238 | 2.05
TGAATGAGGTTCTAAGATCAGGGAACGTTGCAAA | -0.725 | -0.693 | -0.989 | -0.763 | -0.398 | -0.344 | -0.0951 | -0.03 | -0.103 | 0.161 | -0.614 | 0.0916 | -0.614 | -0.528 | -0.83 | -0.331 | -0.563 | -0.599 | -0.564 | -0.67
TCATATAGGTAAATGCTAGGTGAAATTCCGATCT | 0.456 | 0.522 | -0.0474 | 0.729 | 0.187 | 1.17 | 0.929 | 2.31 | 3.86 | 3.3 | 3.98 | 2.41 | 0.621 | 1.13 | 1.04 | 0.404 | 0.241 | 0.848 | 1.28 | 0.363
ATACCAAGGTGATCGTGAGGTCGTTCATACTAAC | 2.05 | 1.58 | 1.23 | 1.4 | 0.148 | 1.53 | 0.472 | 0.354 | -0.0192 | -0.0407 | 0.587 | 1.54 | 0.827 | 0.877 | 1.15 | 3.23 | 2.03 | 2.01 | 0.612 | 1.5
TCTTGAAGATCAGCAGGTTAAGAAAGCTGGCCAA | 0.211 | 0.582 | -0.541 | 0.285 | -0.955 | 0.856 | -0.581 | 1.44 | 2.86 | 2.07 | 1.75 | -0.514 | -1.09 | -0.481 | -0.436 | 0.0848 | -0.299 | 0.104 | -0.00981 | 0.0583
AGAATGAGGTTATTATGATCAGGGAATTGCGGTC | 1.62 | 1.46 | 0.202 | 1.16 | 0.134 | 2.71 | 1.93 | 1.96 | 0.795 | 1.48 | 3.67 | 2.89 | 1.32 | 0.834 | 0.53 | 1.11 | 0.371 | 1.34 | 0.69 | 1.24
TCTGCTAGGTTAACGATGGTCAGCTAATCTGCTA | -1.53 | 0.817 | -0.894 | -0.156 | -0.756 | 0.393 | -0.117 | 0.909 | 1.45 | 1.06 | 2.11 | 1.89 | -0.412 | -0.772 | -1.29 | -0.232 | -0.501 | 0.0866 | -0.99 | 1.15
ATCTCTAGGTAAAGAAAGTTCAGTGAATGCAAAT | 0.762 | 4.7 | 1.94 | 1.58 | 0.904 | 1.38 | 0.409 | 0.933 | 0.542 | 0.768 | 2 | 1.69 | 1.32 | 0.83 | 1.41 | 2.68 | 1.68 | 1.42 | 1.41 | 1.82
AGAATCAGGTTATACGTAGATCAGGGAAGAAAGT | 0.826 | 0.893 | 0.313 | 0.875 | 0.265 | 1.63 | 1.11 | 1.38 | 0.762 | 0.859 | 3.66 | 2.1 | 1.47 | 0.861 | 0.756 | 0.61 | 0.471 | 0.799 | 0.86 | 0.961
ATCGAAAGGACGAAGGTGAGTATACCCACCCGAA | -0.0229 | 0.0207 | -0.291 | -0.347 | -0.118 | -0.0423 | 1.05 | 0.837 | 0.489 | 0.641 | -0.74 | 0.283 | -0.404 | -0.244 | 0.0409 | 0.00854 | -0.3 | -0.0536 | 0.0942 | 1.17
TCTTGTAGATCAGCAGGTTAAGAAGGCTGGCCAA | 0.433 | 0.344 | -0.0872 | 0.367 | -0.714 | 0.674 | -0.387 | 1.6 | 2.59 | 2.41 | 1.84 | 0.182 | -0.501 | -0.862 | 0.413 | 0.183 | -0.311 | 0.64 | -0.641 | 0.214
CAAACTAGGTCCAGAGGTCAAAGTCCGCTTCCCG | 4.77 | 5.55 | 5.71 | 5.03 | 1.62 | 5.29 | 5.18 | 6.22 | 4.37 | 6.29 | 2.96 | 3.98 | 0.89 | 0.535 | 3.29 | 5.47 | 2.58 | 5.5 | 0.452 | 4.11
TCTAGTTCGTCAAAGGTCACACACTCGAAATGCG | 6.15 | 6.02 | 4.48 | 5.55 | 1.9 | 5.99 | 5.62 | 6.47 | 5.73 | 6.28 | 2.89 | 3.87 | 2.7 | 1.85 | 3.82 | 6.15 | 2.25 | 6.52 | 3.27 | 5.24
